Screening data: PubChem, National Center for Advancing Translational Sciences (NCATS)
ELG1 repair inh – qHTS screen for small molecules that inhibit ELG1-dependent DNA repair in human embryonic kidney (HEK293T) cells expressing luciferase-tagged ELG1; HEK293T ELG1-luciferase reporter, luminescence, 16 h; DNA damage induced by 5-fluorouridine; Potency, µM (series often up to 46.1 µM), without a hit: at the highest dose activity change, negative = inhibition, usual class: inhibitors; actives 2.3% (n = 330,000); further: on the % scale 0 is the no-effect control and ±100 the full control effect; nearly all actives have a fitted effect of over 55% in size
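Step one: seed 2,000 cells per well. Step two: pin-transfer compound or DMSO alongside 5-fluorouridine. Step three: incubate 16 hr, 37 °C, 5% CO2. Step four: add ONE-Glo, wait 30 min, read luminescence.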
Rab9 promoter act – qHTS Assay for Rab9 Promoter Activators; Huh7 Rab9 promoter-luciferase reporter, luminescence, 24 h; actives 2.8% (n = 320,000); AID 485297, 2010; Potency, µM (doses to about 9.22 µM), without a hit: top-dose activation, negative = inhibition, actives largely listed as activators; further: % of control where 0% means no effect; nearly all actives have a fitted effect of over 60% in size
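Using Huh7 cells stably transfected with Rab9 promoter–luciferase, compounds were incubated 24 h at 37 °C, 5% CO2; luciferase luminescence was read 10 min after reagent addition.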
FLuc modulator – qHTS profiling assay for firefly luciferase inhibitor/activator using purifed enzyme and Km concentrations of substrates (counterscreen for miR-21 project); purified FLuc, Km substrates, luminescence inhibition; actives 6.9% (n = 360,000); Luciferin 4-monooxygenase (Photinus pyralis), P08659; Potency, µM (top dose mostly 57.5 µM), for inactives: at the highest dose activity change, negative = inhibition, actives largely listed as inhibitors;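 further: plate controls were vehicle for no effect and reference inhibitor for full effect; nearly all actives have a fitted effect of over 55% in size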
Target sequence (P08659 whole entry, looked up): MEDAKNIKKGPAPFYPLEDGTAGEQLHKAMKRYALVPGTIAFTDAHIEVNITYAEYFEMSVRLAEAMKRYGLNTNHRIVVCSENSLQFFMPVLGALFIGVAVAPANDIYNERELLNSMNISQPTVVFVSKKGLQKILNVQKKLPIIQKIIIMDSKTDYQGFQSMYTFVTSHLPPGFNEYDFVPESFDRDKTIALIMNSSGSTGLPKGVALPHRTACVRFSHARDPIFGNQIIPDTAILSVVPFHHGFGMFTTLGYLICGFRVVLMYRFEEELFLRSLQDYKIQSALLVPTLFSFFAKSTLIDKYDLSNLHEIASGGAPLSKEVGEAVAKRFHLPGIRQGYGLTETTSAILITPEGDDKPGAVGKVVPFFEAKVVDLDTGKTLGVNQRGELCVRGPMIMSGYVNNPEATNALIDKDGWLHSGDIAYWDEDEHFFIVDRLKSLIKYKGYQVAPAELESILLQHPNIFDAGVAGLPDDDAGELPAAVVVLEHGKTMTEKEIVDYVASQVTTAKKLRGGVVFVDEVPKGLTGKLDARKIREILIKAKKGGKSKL
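Purified P. pyralis luciferase (10nM final) with 10uM D-luciferin and 10uM ATP (Km levels) in 50mM Tris acetate pH 7.5, 10mM Mg acetate, 0.01% Tween-20, 0.05% BSA; qHTS 6-point titration, ~60 µM downward; luminescence read.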
ELG1 genotox – qHTS screen for small molecules that induce genotoxicity in human embryonic kidney (HEK293T) cells expressing luciferase-tagged ELG1; HEK293T ELG1-luciferase reporter, luminescence, 16 h; AID 504466, 2011; Potency, µM (top dose mostly 46 µM), inactives show at the top dose activity change, positive = activation, actives largely listed as activators; actives 1.3% (n = 330,000); further: % of control where 0% means no effect; nearly all actives have a fitted effect of over 60% in size
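Reporter readout depends on ELG1 protein level, which increases with genetic stress. After 16 hr compound exposure at 37 °C, luciferase activity was quantified using ONE-Glo.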
NPC1 promoter act – qHTS Assay for NPC1 Promoter Activators. Potency, µM (series often up to 9.22 µM), without a hit: top-dose activation, actives largely listed as activators. actives 2.4% (n = 320,000). Huh7 NPC1 promoter luciferase reporter, 24 h; further: % of control where 0% means no effect; nearly all actives have a fitted effect of over 60% in size
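Luminescence from an NPC1 promoter-driven luciferase reporter in stably transfected Huh7 cells was measured after 24 h compound treatment at 37 °C, followed by 10 min ambient incubation with luciferase detection reagent.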
SMN2 splice enh – qHTS Assay for Enhancers of SMN2 Splice Variant Expression | actives 2.8% (n = 210,000) | HEK293 SMN2-luciferase splicing reporter, luminescence, 30-36 h | AID 1458, 2008 | Potency, µM (top dose mostly 46.1 µM), for the others: at the highest dose activity change, positive = activation, most hits filed as activators; further: % of control where 0% means no effect; nearly all actives have a fitted effect of over 55% in size
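HEK293 cells carry an SMN2 minigene-luciferase reporter in which exon 7 inclusion puts luciferase in frame. Cells were seeded at 2000 cells/well, attached for 10-12 hours, then exposed to compounds for 30-36 hours at 37C before ONE-Glo luminescence.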
* marks the source's active call; other numbers are inactive results; ? = inconclusive; . = no result given; [ ] = dose if it differs, or a comment. Shown are actives, neighbours in structure and some others; about 9.4% of the full set was active somewhere. The call rests on the fitted dose curve; in most records, active means well fitted curve in the direction sought with a large enough effect; inconclusive means small, poorly fitted or top-dose-only effect, or another doubt; inactive means no such curve, though single readings can be large; an effect the other way counts as inactive or inconclusive. Potency means the concentration at half of the fitted maximal effect.

SMILES	ELG1 repair inh	Rab9 promoter act	FLuc modulator	ELG1 genotox	NPC1 promoter act	SMN2 splice enh
COC(=O)CCCNC(=O)c1ccc2oc(CCCc3ccccc3)nc2c1	?	?	?	11%	25%	.
Cc1ccc2oc(C(=O)Nc3ccc(S(=O)(=O)Nc4nc(C)cc(C)n4)cc3)cc(=O)c2c1	.	.	-19%	.	.	4%
O=C1/C(=C/c2cccs2)SC(=S)N1c1ccccc1	27%	2%	-1%	5%	-3%	-6%
Cc1ccc(O)c(NC(=O)c2cc([N+](=O)[O-])ccc2Cl)c1	?	-8%	0%	-15%	0%	-82%
CCOc1ccc(-c2cc3cc(OC)c(OC)cc3c(C)n2)cc1	?	2%	-1%	25%	0%	-14%
Oc1ccc2c(c1)oc1cc(O)ccc12	?	0%	19µM*	11%	-2%	?
O=S(=O)(Nc1ccc2nc(N3CCOCC3)sc2c1)c1ccc(Cl)cc1	?	16%	-23%	-2%	9%	.
COc1ccc(-c2cc(C(=O)O)nc3ccc4ccccc4c23)cc1OC	?	3%	4.3µM*	5%	10%	15%
Cc1sc(NC(=O)CCCC(=O)O)c(C(N)=O)c1-c1ccccc1	?	4%	0.76µM*	?	16%	-1%
Cc1cc(NS(=O)(=O)c2ccc(Nc3nc(-c4ccc(O)cc4)cs3)cc2)no1	9%	-9%	24µM*	0%	-20%	12%
CC(C)c1ccc(NC(=O)N2CCc3ccccc3C2)cc1	?	4µM*	11µM*	?	?	13µM*
CCN(CC)C(=O)Cn1ncc2c([nH]c3ccc(C)cc32)c1=O	.	.	0%	.	.	.
CC(C)(C)c1ccc(C(=O)NC(=S)NCc2ccco2)cc1	0%	8%	19µM*	9%	19%	.
COc1cccc(/C=N/Nc2nc(Nc3ccccc3)nc(-n3nc(C)cc3C)n2)c1O	2.6µM*	-39%	6µM*	-25%	-3%	-8%
NS(=O)(=O)c1ccc(N/N=C/c2cn(-c3ccccc3)nc2-c2cccs2)c([N+](=O)[O-])c1	-17%	-38%	-17%	-7%	-7%	-91%
CCOc1ccc(/C=N/NC(=O)Nc2ccccc2)cc1	?	2.2µM*	3µM*	7.3µM*	?	5µM*
Fc1ccc(Cc2cn3cc(-c4ccc(F)cc4)nc3s2)cc1	.	.	0.3µM*	.	.	3.2µM*
Cc1oc(-c2ccccc2F)nc1CSCC(=O)NCc1ccccc1	.	.	-16%	.	.	-8%
O=C(O)Cc1sc(Nc2cccc3ccccc23)nc1-c1ccccc1	22%	1%	24µM*	2%	6%	.
CCOc1ccc(C(=O)Nc2ccccc2C(=O)O)cc1	?	1µM*	0.95µM*	?	0.63µM*	8.9µM*
COc1cccc(NC(=O)c2cn(C3CCCCC3)c(=O)c3c2c2ccccc2n3C)c1	.	.	4%	.	.	-24%
COc1cc(OC)cc(C(=O)Nc2cccc(-c3ccc4nncn4n3)c2)c1	-18%	-9%	0%	-4%	-7%	1%
COc1cc(C(=O)Nc2cccc(S(=O)(=O)NCc3ccco3)c2)cc(OC)c1OC	?	-3%	1%	7%	-3%	.
CN(C)S(=O)(=O)c1ccc(-c2csc(N/N=C/c3ccco3)n2)cc1	?	-34%	-57%	-17%	-31%	.
COc1cccc(N2CC(NC(=O)CCCc3ccccc3)CC2=O)c1 (stereo not drawn)	.	.	0%	.	.	.
SMILES	ELG1 repair inh	Rab9 promoter act	FLuc modulator	ELG1 genotox	NPC1 promoter act	SMN2 splice enh
CCCOc1ccc(-c2nnc(N)s2)cc1	?	?	7.6µM*	18µM*	?	?
CCC(=O)Nc1ccc(Br)cn1	4%	-8%	2%	-3%	-3%	.
O=[N+]([O-])c1ccc2nc(/C=C/c3ccc(Cl)cc3)[nH]c2c1	?	?	5.4µM*	-1%	?	21%
COc1ccccc1C(=O)c1cn(CC(=O)Nc2ccccc2F)c2nc(C)ccc2c1=O	.	.	-6%	.	.	.
CCC(C)NC(=O)Cc1c(C)c2cc3c(cc2oc1=O)OC(C)(C)CC3 (stereo not drawn)	?	4µM*	?	9%	?	.
Clc1ccc(-c2noc(CCCOc3ccccc3)n2)cc1	1%	-5%	-17%	2%	-3%	-27%
CCOCC(=O)Nc1nc2ccc(OC)cc2s1	?	1.4µM*	12µM*	5.2µM*	2µM*	11µM*
Cc1cc(C)c(C#N)c(SCC(=O)Nc2nnc(-c3ccccc3)s2)n1	13%	-2%	4%[2.3 µM]	0%	-4%	.
Cc1ccc(OCC(=O)Nc2nnc(S(=O)(=O)N3CCCCC3)s2)cc1	-5%	-6%	-18%	-1%	0%	.
CCC(C)NC(=O)CSc1nnc(-c2ccc(C)cc2)c(-c2ccc(C)cc2)n1 (stereo not drawn)	.	.	-10%	.	.	.
COc1ccc(C(=O)Nc2cc(C)nn2-c2nc3ccccc3[nH]2)c(OC)c1	23µM*	1%	-3%	-17%	7%	22%
CCCC(=O)Nc1ccc(Oc2ccc(NC(=O)CCC)cc2)cc1	12%	1%	8%	0%	0%	7%
Cn1cc(S(=O)(=O)N2CCCCCC2)cc1C(=O)N1CCN(c2cccc(C(F)(F)F)c2)CC1	.	.	-17%	.	.	.
O=C1C=C(NCc2ccccc2)c2ccccc2C1=O	12µM*	-44%	-10%	-14%	-26%	.
COc1ccc(C(=O)Oc2ccc(/C=N/Nc3ccc(Cl)c(C(=O)O)c3)cc2OC)cc1	?	?	?	10%	?	.
Cc1cc(CN(C)C(=O)c2cc(COc3ccc(F)cc3Cl)on2)n[nH]1	?	?	17µM*	?	24%	.
O=C(Nc1ccccn1)c1ccc(COc2ccccc2Cl)o1	?	26%	17µM*	?	0%	14%
CCOC(=O)c1ccc(NC(=O)c2nn(C)cc2Br)cc1	?	?	6.7µM*	21µM*	?	24%
COc1cccc(CNC(=O)CCC2CCCN(C(=O)c3cc4ccccc4o3)C2)c1 (stereo not drawn)	14%	4.5µM*	13µM*	11%	?	.
CC(=O)c1ccc(NC(=O)Cn2nc(C(F)(F)F)c3c2CCC3)cc1	.	.	1%	.	.	0%
CCOc1ccc(CNC(=O)c2ccc3nc(Cc4ccc(OC)cc4)oc3c2)cc1OC	.	.	-14%	.	.	.
